From PubChem
In the library only some 2.3% were active in any assay of this set; here they are far more common.
FUS yeast rescue: rescues growth of FUS-expressing yeast; Potency, µM (series often up to 76.6 µM), hits mostly activators; AID 1347120; 0.24% of 390,000 active; S. cerevisiae FUS-expressing, growth rescue, OD600, 24 h;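 further: plate controls were DMSO vehicle for no effect and reference control for full effect; nearly all actives have a fitted effect of over 55% in size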
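Galactose (2%) drives FUS expression in yeast precultured in raffinose; seeding density OD 0.005. Test compounds incubated 24hr at 30C and 99% humidity before absorbance at 600 nm was measured.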
Chronic BCR inh: chronic active BCR signaling inhibition. ABC-DLBCL IkBa-CBG/CBR reporter, luminescence ratio, 4 h. 0.05% of 340,000 active. AID 493014. Potency, µM (highest dose often 46.1 µM), for inactives: top-dose activity change, negative = inhibition, actives largely listed as inhibitors; active means well fitted inhibition curve with a large enough effect in the signal ratio, with a control signal flat, not every such curve was filed as active; inconclusive means small, poorly fitted or top-dose-only effect, or effect the other way, or a change in a side signal; the % refers to the signal ratio;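 further: plate controls were basal doxycycline-induced cells for no effect and cells given 10 µM MG132 for full effect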
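Concentration-response series (up to 46 uM) were applied to TMD8 dual-reporter cells for 4 h at 37C with doxycycline. Green/red ratio, after filter-overlap correction, defined %Activity; red signal alone was normalised to basal cells and zero luminescence.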
TDP-43 yeast inh: inhibitors of TDP-43 toxicity in yeast. 1.8% of 410,000 active. Potency, µM (titrated, usually from 46.1 µM), without a hit: at the top dose growth rescue (activation), actives largely listed as activators. TDP-43 expressing yeast growth rescue, BacTiter-Glo, 24 h; further: % of control where 0% means no effect; nearly all actives have a fitted effect of over 50% in size
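Yeast cells expressing TDP-43 under galactose induction are exposed to compounds for 24 hr at 30 deg C. BacTiter-Glo luminescence measures growth, so protective compounds score as activators.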
Abeta yeast res: A-beta toxicity reversal in yeast; yeast expressing A-beta42, growth rescue, OD600, 48 h; response scale: 0% DMSO, 100% iron-clioquinol control; Potency, µM (series often up to 46.1 µM), hits mostly activators; 0.063% of 410,000 active; further: nearly all actives have a fitted effect of over 55% in size
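Growth rescue measured by 600 nm absorbance after 48 h yeast culture at 30 C with compound. Values normalized between DMSO and an equimolar ferric chloride plus clioquinol control.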
uPA surface inh: blocks generation of uPA at the cell surface. cell surface uPA generation assay, qHTS. Potency, µM (doses to about 38.3 µM), inactives show top-dose activity change, negative = inhibition, most hits filed as inhibitors. 0.31% of 330,000 active. AID 540303; active means well fitted inhibition curve with a large enough effect; inconclusive means small, poorly fitted or top-dose-only effect; inactive means no such curve, though single readings can be large or run the other way; tested in mouse RAW 264.7 cells; further: on the % scale 0 is the no-effect control and ±100 the full control effect; nearly all actives have a fitted effect of over 55% in size
aSyn yeast inh: rescues yeast growth from alpha-synuclein toxicity | Potency, µM (top dose mostly 46.1 µM), for the others: top-dose growth rescue (activation), hits mostly activators | Yeast expressing alpha-synuclein, growth rescue, BacTiter-Glo, 24 h | 0.14% of 370,000 active; further: % of control where 0% means no effect; nearly all actives have a fitted effect of over 65% in size
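Screening used galactose-induced yeast with toxic alpha-synuclein levels, exposed to compound for 24 hr at 30 deg C. Cell growth, read with BacTiter-Glo luminescence, gave the measured signal.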
Starred values were filed as active, the others as inactive; [ ] = remark or other dose. Unless noted, the call rests on the fitted dose curve; in most records, active means well fitted curve in the direction sought with a large enough effect; inconclusive means small, poorly fitted or top-dose-only effect, or another doubt; inactive means no such curve, though single readings can be large; an effect the other way counts as inactive or inconclusive. Potency means the concentration at half of the fitted maximal effect.

Cc1nc(-c2ccc(F)cc2)c(CC(=O)N2CCN(S(=O)(=O)c3ccccc3Br)CC2)s1 was read as Chronic BCR inh 2.0%, TDP-43 yeast inh 8.7%, Abeta yeast res inactive, uPA surface inh -22.4% and aSyn yeast inh 10.4%.
Screening Cc1onc(-c2c(F)cccc2Cl)c1C(=O)c1ccc(F)cc1 returned FUS yeast rescue inactive, Chronic BCR inh -0.7%, TDP-43 yeast inh 12.6µM*, Abeta yeast res inactive, uPA surface inh 2.9% and aSyn yeast inh 15.7%.
For Cc1nc2ccc(NC(=O)Cc3ccc4c(c3)OCCO4)cc2s1 the results were Chronic BCR inh -2.7%, TDP-43 yeast inh 3.55µM*, Abeta yeast res inactive, uPA surface inh 0.7% and aSyn yeast inh -49.1%.
CCOc1ccc(CCN2C(=O)C(=O)N([C@@H](Cc3ccc(O)cc3)CN3CCC[C@@H]3CN3C(=O)C(=O)NC[C@@H]3Cc3ccccc3)C[C@@H]2Cc2ccccc2)cc1 was read as FUS yeast rescue inactive, TDP-43 yeast inh 4.2%, Abeta yeast res inactive, uPA surface inh -4.2% and aSyn yeast inh 1.2%.
For Cc1[nH]c(C)c(S(=O)(=O)N2CCN(c3cccc(Cl)c3)CC2)c1C(=O)N1CCCCC1 the results were FUS yeast rescue inactive, Chronic BCR inh 5.2%, TDP-43 yeast inh 8.4%, Abeta yeast res inactive, uPA surface inh 0.4% and aSyn yeast inh 4.4%.
`Cc1ccccc1S(=O)Cc1ccc(C(=O)N2CCN(c3cccc(C)c3C)CC2)o1` (stereo unspecified) gave FUS yeast rescue inactive, TDP-43 yeast inh 35.5µM* and Abeta yeast res inactive.
For CCN1CCOC(CC(=O)Nc2cccc([N+](=O)[O-])c2)C1=O (stereo unspecified) the results were FUS yeast rescue inactive, Chronic BCR inh -0.3%, TDP-43 yeast inh inconclusive, Abeta yeast res inactive, uPA surface inh -4.6% and aSyn yeast inh inconclusive.
`c1ccc(Cc2nn3c(Cn4nnc5ccccc54)nnc3s2)cc1` gave FUS yeast rescue inactive, Chronic BCR inh -10.9%, TDP-43 yeast inh -5.2%, Abeta yeast res inactive and aSyn yeast inh -19.1%.
Screening O=c1c2ccccc2[nH]c(=S)n1CCN1CCCC1 returned FUS yeast rescue inactive, Chronic BCR inh -0.3%, TDP-43 yeast inh 13.7%, Abeta yeast res inactive, uPA surface inh 0.9% and aSyn yeast inh -8.5%.
CCCC1CCC(c2ccc(C(N)=O)cc2)CC1 (stereo unspecified) was read as FUS yeast rescue inactive, Chronic BCR inh 2.3%, TDP-43 yeast inh -0.2%, Abeta yeast res inactive, uPA surface inh -7.5% and aSyn yeast inh -3.7%.
`COC(=O)c1cc(=O)n(Cc2ccc(OC)c(OC)c2)c(=Nc2ccc(F)cc2)s1` gave FUS yeast rescue inconclusive, Chronic BCR inh -28.3%, TDP-43 yeast inh 7.8%, Abeta yeast res inactive, uPA surface inh 4.47µM* and aSyn yeast inh 12.4%.
For COc1ccc(-n2c(=O)c(CCC(=O)N(C)Cc3ccccc3C)nc3ccccc32)cc1 the results were FUS yeast rescue inactive, Chronic BCR inh -7.7%, TDP-43 yeast inh 0.0%, Abeta yeast res inactive, uPA surface inh 10.6% and aSyn yeast inh 0.4%.
Screening COC(=O)c1cccc(NC(=O)Nc2ccc(Cl)cc2Cl)c1 returned FUS yeast rescue inactive, Chronic BCR inh 2.0%, TDP-43 yeast inh 7.7%, Abeta yeast res inactive, uPA surface inh 13.5% and aSyn yeast inh 0.0%.
Screening Clc1ccc(COn2c(-c3ccccc3)nc3ccccc32)cc1 returned FUS yeast rescue inactive, Chronic BCR inh 12.1%, TDP-43 yeast inh 17.8µM*, Abeta yeast res inactive, uPA surface inh -3.7% and aSyn yeast inh -19.1%.
O=C(O)c1ccc(NCc2ccc(Br)cc2)cc1 was read as FUS yeast rescue inactive, Chronic BCR inh 0.3%, TDP-43 yeast inh 3.55µM*, Abeta yeast res inactive, uPA surface inh -0.2% and aSyn yeast inh 3.3%.
Screening CCN(CCn1cccn1)Cc1nc(-c2ccc(OC)cc2)no1 returned FUS yeast rescue inactive, Chronic BCR inh -3.5%, TDP-43 yeast inh 18.5%, Abeta yeast res inactive, uPA surface inh 0.7% and aSyn yeast inh 2.0%.
Screening CC(C)(C)NC(=O)C[n+]1ccc(C(N)=O)cc1 returned FUS yeast rescue inactive, Chronic BCR inh -6.0%, TDP-43 yeast inh 1.1%, Abeta yeast res inactive, uPA surface inh 3.5% and aSyn yeast inh 35.5µM*.
For CCOC(=O)c1cc(C(=O)Nc2sc3c(c2C#N)CCCC3)nn1C the results were FUS yeast rescue inactive, Chronic BCR inh 2.8%, TDP-43 yeast inh 0.8%, Abeta yeast res inactive, uPA surface inh 3.9% and aSyn yeast inh 1.5%.
COc1ccccc1-c1noc(-c2cccnc2)n1 was read as FUS yeast rescue inactive, Chronic BCR inh -17.1%, TDP-43 yeast inh 11.2µM*, Abeta yeast res inactive, uPA surface inh -2.6% and aSyn yeast inh 4.0%.
`Cn1c(C(=O)N2CCCC(C(=O)N3CCN(c4ccccc4)CC3)C2)cc2sccc21` (stereo unspecified) gave FUS yeast rescue inconclusive, TDP-43 yeast inh 19.2% and Abeta yeast res inactive.
COc1cc2sc(-c3ccccc3OC)c(-c3ccc(O)cc3)c2cc1OC was read as FUS yeast rescue inactive, Chronic BCR inh inconclusive, TDP-43 yeast inh 15.8µM*, Abeta yeast res inactive, uPA surface inh inconclusive and aSyn yeast inh -0.7%.
`C/C(=N\Nc1nc(C(C)(C)C)cs1)c1ccccc1` gave FUS yeast rescue inactive, Chronic BCR inh inconclusive, TDP-43 yeast inh 22.4µM*, Abeta yeast res inactive, uPA surface inh -27.1% and aSyn yeast inh -25.6%.
For Cc1cc(SCC(=O)N(C)C2CCCCC2)nc2ccccc12 the results were FUS yeast rescue inactive, Chronic BCR inh 0.5%, TDP-43 yeast inh 17.8µM*, Abeta yeast res inactive, uPA surface inh -24.1% and aSyn yeast inh 0.2%.
`CC(=O)NCCc1ccc(O)cc1` gave FUS yeast rescue inactive, Chronic BCR inh -0.5%, TDP-43 yeast inh 10.6%, Abeta yeast res inactive, uPA surface inh -1.3% and aSyn yeast inh -6.9%.
Screening Cc1ccc(NCc2ccc([N+](=O)[O-])s2)cc1 returned FUS yeast rescue inactive, Chronic BCR inh 6.2%, TDP-43 yeast inh 11.2µM*, Abeta yeast res inactive, uPA surface inh -2.8% and aSyn yeast inh 16.7%.
O=C(NCCOc1ccc(Cl)cc1)C1CC(=O)N(c2ccc3c(c2)OCCO3)C1 (stereo unspecified) was read as FUS yeast rescue inactive, Chronic BCR inh -2.0%, TDP-43 yeast inh 23.1%, Abeta yeast res inactive, uPA surface inh 17.9% and aSyn yeast inh 4.5%.
